# ALDH1A1 inh – blocks purified human ALDH1A1 activity; Purified ALDH1A1, NADH fluorescence, propionaldehyde substrate; Potency, µM (top dose mostly 75.3 µM), inactives show at the top dose activity, negative = inhibition, usual class: inhibitors; 220,000 compounds, 7.3% hits; AID 1030; active means well fitted inhibition curve with a large enough effect, not every such curve was filed as active; inconclusive means small, poorly fitted or top-dose-only effect, or another doubt; inactive means no such curve, though single readings can be large or run the other way;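 further: plate controls were no enzyme wells and a reference inhibitor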
# HTT ATP protect – protects HTT-Q103 PC12 cells, measured by ATP | PC12 HTT-Q103 induced, cytoprotection, ATP luminescence, 40 h | Potency, µM (top dose mostly 56.4 µM), without a hit: cytoprotection (ATP increase), usual class: activators | 230,000 compounds, 0.14% hits; further: % of control where 0% means no effect; nearly all actives have a fitted effect of over 45% in size
#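 Rat PC12, Q103 Htt exon1-GFP fusion, ecdysone promoter; tebufenozide inducer 100 nM final; compound titration; qHTS, 1500 cells/well; ATPlite luminescent read.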
# Lamin A splicing – changes lamin A minigene splicing in HeLa cells; HeLa LMNA splicing GFP/RFP minigene ratio, 48 h; Potency, µM (highest dose often 46.1 µM), inactives show at the highest dose ratio change, negative = inhibition, usual class: inhibitors; 200,000 compounds, 0.01% hits; active means well fitted inhibition curve with a large enough effect in the signal ratio, with a control signal flat, not every such curve was filed as active; inconclusive means small, poorly fitted or top-dose-only effect, or effect the other way, or a change in a side signal; the % refers to the signal ratio; further: on the % scale 0 is the no-effect control and ±100 the full control effect
#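 S3 HeLa stable clones carrying a lamin A-EGFP splicing minigene plus DsRed2 were seeded at 600 cells/well in Opti-MEM with 2% FBS, pin-dosed and incubated 48 h at 37°C. Acumen cytometry (488 nm) gave the GFP/RFP total-intensity ratio.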
# HPGD block – HPGD (human) dehydrogenase inhibition; P15428; 150,000 compounds, 4.3% hits; Potency, µM, for inactives: top-dose activity change, negative = inhibition, actives largely listed as inhibitors; purified HPGD, NADH fluorescence kinetic, PGE2 substrate; active means well fitted inhibition curve with a large enough effect, not every such curve was filed as active; inconclusive means small, poorly fitted or top-dose-only effect, or another doubt; inactive means no such curve, though single readings can be large or run the other way; further: on the % scale 0 is the no-effect control and ±100 the full control effect
# Target sequence (P15428 whole entry, looked up): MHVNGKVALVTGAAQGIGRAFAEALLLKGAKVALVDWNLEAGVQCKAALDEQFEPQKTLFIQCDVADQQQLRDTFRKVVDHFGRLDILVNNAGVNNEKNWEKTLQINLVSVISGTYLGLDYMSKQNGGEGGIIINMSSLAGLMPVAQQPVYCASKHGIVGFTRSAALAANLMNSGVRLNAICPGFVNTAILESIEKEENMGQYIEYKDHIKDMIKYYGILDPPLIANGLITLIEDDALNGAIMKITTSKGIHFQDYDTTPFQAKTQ
#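 20 nM HPGD preincubated 15 min at room temperature with compound in 50 mM Tris-HCl pH 8, 0.01% Tween 20. Started with 1 mM NAD+ and 30 uM prostaglandin E2; NADH fluorescence (360/450 nm) read 5 times over 30-s intervals, last minus first.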
# HTT aggregate – mutant huntingtin aggregation inhibition; PC12 HttQ103-GFP aggregates, Acumen cytometry, 40 h; Potency, µM (doses to about 46.1 µM), inactives show at the highest dose activity change, negative = inhibition, most hits filed as inhibitors; 220,000 compounds, 1.1% hits; further: on the % scale 0 is the no-effect control and ±100 the full control effect; nearly all actives have a fitted effect of over 60% in size
#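 PC12/HTTQ103-GFP, ecdysone-inducible; teb 100 nM; cpd qHTS titration; GFP aggregates read on laser cytometer, Ex 488/Em 500-530 nm.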
# The depositor's hits bear a star; ? = inconclusive; nt = not tested or not shown; [ ] = another dose, or the depositor's remark. The list is not random: actives were taken first. Their share in the collection is about 8.8%. Unless noted, the call rests on the fitted dose curve; in most records, active means well fitted curve in the direction sought with a large enough effect; inconclusive means small, poorly fitted or top-dose-only effect, or another doubt; inactive means no such curve, though single readings can be large; an effect the other way counts as inactive or inconclusive. Potency means the concentration at half of the fitted maximal effect.
SMILES,ALDH1A1 inh,HTT ATP protect,Lamin A splicing,HPGD block,HTT aggregate
CCOC(=O)c1ccc(Nc2ncnc3ccc(C)cc23)cc1,?,-10%,26%,?,-17%
CN(C)CCOC(=O)[C@@H](c1ccccc1)C1(O)CCCC1,5%[20.9 µM],5.6µM*,?,-3%,1%
COc1ccc(Cl)cc1NC(=O)c1cc(S(=O)(=O)N(C)Cc2ccccc2)ccc1F,nt,nt,-11%[46 µM],nt,nt
CCS(=O)(=O)c1ccc(-c2csc(-c3ccccc3)n2)c(Cl)c1Cl,?,-2%[10 µM],0%,?,11µM*
Cc1cc(NC(=O)c2ccc(Cl)cc2Cl)n(CCC#N)n1,-1%,-25%,9%[46 µM],nt,-9%
COC(=O)Cc1ccc(O)c(N)c1,28µM*,11%[10 µM],-7%[46 µM],nt,18%
Cc1cccc(C)c1Nc1oc(-c2ccccc2)nc1-c1ccccc1F,?,-47%,nt,-1%,nt
O=S(=O)(c1ccc2ccccc2c1)N1CCN(C2Cc3ccccc3C2)CC1,28µM*,5%[10 µM],-9%,-10%,-13%
CC(C)c1cc(-c2n[nH]c(=S)n2Cc2ccccc2)cs1,2µM*,-1%,0%,?,13%
COC(=O)[C@@H]1CCCN1Cc1nc(Cc2ccc(OC)c(OC)c2)no1,0.89µM*,29%[10 µM],nt,nt,28%[9.22 µM]
Cc1nc2ccc(C(=O)c3ccccc3)cc2[nH]1,?,-10%,-3%,18µM*,-6%
O=C(CN1C(=O)c2cccnc2Sc2ccccc21)Nc1cc(F)ccc1F,nt,nt,-7%[46 µM],nt,nt
Fc1cccc(Cl)c1Cn1nnc2c(N3CCC4(CC3)OCCO4)ncnc21,16µM*,-7%[10 µM],?,-12%,-19%
O=C(O)CN1C(=O)c2ccc(Oc3ccc4c(c3)C(=O)N(CC(=O)O)C4=O)cc2C1=O,nt,2%[10 µM],nt,nt,-14%[9.22 µM]
COC(=O)C1=C(C)[C@@H](O)[C@@H](C)[C@H](c2c(OC)c(OC)c(C)c(OC)c2OC)O1,4%[13.5 µM],-39%[10 µM],nt,nt,nt
O=C(c1ccc(S(=O)(=O)c2ccccc2Cl)c([N+](=O)[O-])c1)N1CCN(Cc2ccccc2)CC1,14µM*,23%[10 µM],?,-12%,9%[9.22 µM]
Cc1ccc(CN2CCCn3nc(C(=O)NCCc4ccccc4Cl)cc3C2=O)cc1,nt,nt,-14%[46 µM],nt,nt
CC1CC(C)CN(C(=O)c2ccc(CSc3nc4ccncc4[nH]3)cc2)C1 (configuration not stated),0%,nt,?,5.6µM*,-23%
CCC(C)(C)NC(=O)Cn1c(=O)ccc2cc(S(=O)(=O)N3CCC(C)CC3)ccc21,nt,nt,-14%[46 µM],nt,nt
COC(=O)C(Cc1ccccc1)NC(=S)NC(=O)c1ccccc1 (configuration not stated),8.9µM*,-15%[10 µM],?,nt,11%
O=C(CSc1nncs1)NCCCc1ccccc1,?,-51%,0%[46 µM],nt,10%
CC(NC(=O)c1cc2ccccc2o1)C(=O)O (configuration not stated),22µM*,26%,4%,-6%,9%
CNC(=O)C[C@@H](N)C(=O)N[C@@H](C(=O)N[C@@H]1C(=O)N2[C@@H]1SC(C)(C)[C@@H]2C(=O)O)c1ccc(O)cc1,nt,28%,nt,nt,11%
CC(C)[C@H](NS(=O)(=O)c1ccccc1)C(=O)OCC(=O)NC(=O)c1cccn1C,13µM*,1%,5%,-15%,28%
O=C(NC1CCCCC1)c1nn2c(C(F)(F)F)cc(-c3ccco3)nc2c1Br,22µM*,-22%,7%,-12%,4%
CCCN(CCC)C1CC(=O)N(Cc2ccccc2)C1=O (configuration not stated),11µM*,-18%,5%,1%,15%[9.22 µM]
CCCN(CCC)S(=O)(=O)c1cccc(-c2csc(C)n2)c1,nt,-28%[10 µM],nt,nt,-13%[9.22 µM]
Cc1nc2cnc(N3CCOCC3)nc2n(CCC#N)c1=O,?,-60%,nt,?,nt

# Bioassay records from PubChem.
